Test [1] can be described thus: qHTS assay to identify small molecule agonists of the NFkB signaling pathway - cell viability counter screen (AID 1159515; calls by dose curve; further: nearly all actives have a fitted effect of over 55% in size; further: potency means the concentration at half of the fitted maximal effect). The method in brief:
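5 hr compound treatment of NFkB-bla ME-180 cells (2,000/well, seeded overnight beforehand), followed by reporter substrate for 1.5 hr. CellTiter-Glo added afterward; luminescence after 30 min RT.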

A short description of test [2]: qHTS assay to identify small molecule agonists of the AP-1 signaling pathway - cell viability counter screen (AID 1159525; calls by dose curve; further: nearly all actives have a fitted effect of over 55% in size; further: potency means the concentration at half of the fitted maximal effect). The gist of the method:
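ME-180 AP-1-bla, 2500 cells/well, Opti-MEM + 0.5% dialyzed FBS; overnight 37 °C; cpd 15-pt titration, 5 h 37 °C; CellTiter-Glo 30 min RT; luminescence read; normalised to TOAB and DMSO controls.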

Test [3] can be described thus: qHTS assay to identify small molecule agonists of the RXR signaling pathway - cell viability counter screen (AID 1159529). Further: nearly all actives have a fitted effect of over 50% in size. Further: potency means the concentration at half of the fitted maximal effect. The gist of the method:
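Counter screen: CellTiter-Glo luminescence. Cells: RXR-alpha-UAS-bla HEK 293T. Medium: 2% charcoal-stripped FBS. Treatment: 16 h, 37 C. Reagent incubation: 30 min, RT.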
(In general: In qHTS, concentration-response curves come from the screen itself.)

The nature of test [4]: qHTS assay to identify small molecule antagonists of the retinoid acid receptor (RAR) signaling pathway - cell viability counter screen (AID 1159551). Further: nearly all actives have a fitted effect of over 35% in size. The gist of the method: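 Seed C3RL4 cells; next day add compound, then retinol to 1 uM final; incubate 6 h at 37 C; add CellTiter-Glo; read luminescence after 30 min at RT.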
Test [5] in a line: qHTS assay to identify small molecule antagonists of the retinoic acid receptor (RAR) signaling pathway (AID 1159552; further: nearly all actives have a fitted effect of over 50% in size; further: potency means the concentration at half of the fitted maximal effect). The gist of the method:
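Antagonism of retinol-induced RARE reporter activity was measured in C3RL4 cells. Exposure to compounds and 1 uM final retinol lasted 6 hr at 37 C, with luminescence as endpoint.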

Test [6] can be described thus: qHTS assay to identify small molecule agonists of the retinoic acid receptor (RAR) signaling pathway (AID 1159553). Further: potency means the concentration at half of the fitted maximal effect. The method in brief: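 Activation of retinol signaling was monitored via a RARE luciferase reporter in C3RL4 cells. After 6 hr compound treatment at 37 C, detection reagent was added for 30 min at room temperature before luminescence reading.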
Test [7] can be described thus: qHTS assay to identify small molecule antagonists of the estrogen related receptor (ERR) signaling pathway (AID 1224819;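 further: luminescence from an ERR-driven luciferase reporter measured with One-Glo reagent; series mostly up to about 46 µM; nearly all actives have a fitted effect of over 50% in size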). The gist of the method: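 qHTS in ERR cells, 2,000/well, 1536 format. Cpd (DMSO) added after 6 h settle, 18 h 37 C. One-Glo luminescence, 30 min RT.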
A short description of test [8]: qHTS assay to identify small molecule agonists of the estrogen related receptor (ERR) signaling pathway (AID 1224820). The method in brief: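 Cells: ERR line from NTP, 2,000/well. Pre-incubation 6 h, 37 C/5% CO2. Compound (DMSO) pin transfer, 18 h 37 C. One-Glo, 30 min RT, luminescence.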
The nature of test [9]: qHTS assay to identify small molecule agonists of the estrogen related receptor signaling pathway with the pleiotropic PPARgamma coactivator (PGC) (AID 1224823). The method in brief:
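Steps: plate PGC/ERR cells at 2,000 cells/well; incubate 6 h, 37 C/5% CO2; pin-transfer compounds (DMSO); incubate 18 h, 37 C; add One-Glo; 30 min RT; read luminescence.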

The target of test [10] is Luciferin 4-monooxygenase (Photinus pyralis) (UniProt P08659). As to the kind of experiment: qHTS assay to identify small molecule inhibitors of firefly luciferase (AID 1224835). Further: nearly all actives have a fitted effect of over 25% in size. Further: potency means the concentration at half of the fitted maximal effect. The gist of the method:
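Quantitative HTS format; KM concentrations of both substrates. Purified P. pyralis FLuc activity quantified from luminescence images.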

The nature of test [11]: qHTS assay to identify small molecule agonists of the vitamin D receptor (VDR) signaling pathway - cell viability counter screen (AID 743224). Further: nearly all actives have a fitted effect of over 50% in size. Further: potency means the concentration at half of the fitted maximal effect. The method in brief:
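Here cell health was gauged by luminescent ATP detection (CellTiter-Glo, 30 min RT) in VDR-bla cells that had been incubated with test compounds for 16 h at 37C and 5% CO2.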

A short description of test [12]: qHTS assay to identify small molecule antagonists of the vitamin D receptor (VDR) signaling pathway - cell viability counter screen (AID 743225). Further: nearly all actives have a fitted effect of over 50% in size. Further: potency means the concentration at half of the fitted maximal effect. The method in brief: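 Same-well multiplex: following 16 h treatment of HEK 293T cells carrying a UAS-driven beta-lactamase reporter with compound and agonist (3 nM final), and a 2 h FRET substrate step, CellTiter-Glo was added and luminescence read after 30 min.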

Test [13] is described as follows: qHTS assay to identify small molecule agonists of the endoplasmic reticulum stress response signaling pathway (AID 1159516; active means well fitted activation curve with a large enough effect in the signal ratio in the repeat runs, not every such curve was filed as active; the % refers to the signal ratio). The gist of the method: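 Reporter HeLa cells (ESRE-beta-lactamase) underwent 5 hr compound incubation at 37 C and 5% CO2 in quantitative HTS format. Detection followed 2 hr of FRET substrate loading at room temperature.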
A short description of test [14]: qHTS assay to identify small molecule agonists of the endoplasmic reticulum stress response signaling pathway - cell viability counter screen (AID 1159517; calls by dose curve). The gist of the method: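 CellTiter-Glo was added to wells already read for beta-lactamase FRET, and luminescence was recorded 30 min later. Cells: ESRE-bla HeLa, 1,500 per well, compound exposure 5 hr at 37 C.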

Test [15] in a line: qHTS assay to identify small molecule antagonists of the retinoid-related orphan receptor gamma (ROR-gamma) signaling pathway - cell viability counter screen (AID 1159520). Further: nearly all actives have a fitted effect of over 50% in size. The gist of the method:
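Tet-on ROR gamma CHO cells (1,000/well) were plated 4 hr, given compounds in DMSO for 2 hr at 37 C, then induced with 1 uM final doxycycline for 16 hr. Viability was read as ATP by CellTiter-Glo luminescence after 30 min.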

The target in test [16] is Nuclear receptor ROR-gamma (Homo sapiens) (UniProt P51449). As to the kind of experiment: qHTS assay to identify small molecule antagonists of the retinoid-related orphan receptor gamma (ROR-gamma) signaling pathway (AID 1159521; further: nearly all actives have a fitted effect of over 50% in size; further: potency means the concentration at half of the fitted maximal effect). The method in brief:
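Inducible-expression reporter assay: doxycycline (1 uM final) switched on RORγ in CHO cells bearing a ROR response element-luciferase construct, with test compounds present from 2 h beforehand. Decreased luminescence after 16 h defined antagonist activity.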

Test [17] can be described thus: qHTS assay to identify small molecule agonists of the AP-1 signaling pathway (AID 1159526; calls by dose curve).
Test [18] has as its target Retinoic acid receptor RXR-alpha (Homo sapiens) (UniProt P19793). As to the kind of experiment: qHTS assay to identify small molecule agonists of the RXR signaling pathway (AID 1159527; calls by dose curve; further: nearly all actives have a fitted effect of over 35% in size). The method in brief: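 Compounds in DMSO were added to RXR-alpha-UAS-bla HEK 293T cells kept in 2% charcoal-stripped serum, and incubated 16 hr at 37 C with 5% CO2. Reporter signal came from a 2 hr B/G FRET substrate step.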

Test [19] in a line: qHTS assay to identify small molecule antagonists of the estrogen related receptor (ERR) signaling pathway from Tox21 library - cell viability counter screen (AID 1224834). Further: nearly all actives have a fitted effect of over 30% in size. Further: potency means the concentration at half of the fitted maximal effect. The method in brief: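 CellTiter-Fluor fluorescence measured; ERR cells; 17.5 h compound incubation at 37 C; 30 min reagent step.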

Several values for one entry are separate records, joined by “and”; a condition that tells them apart may be missing. Equal values may be shown once. Results filed as inconclusive are left out. A structure can be active in one record and inactive in another. Activity calls are given as the source filed them. Unless noted, the call rests on the fitted dose curve; in most records, active means well fitted curve in the direction sought with a large enough effect in the repeat runs; inconclusive means weak or mixed curves; inactive means no such curve, though single readings can be large; an effect the other way counts as inactive or inconclusive.

Sequence of Luciferin 4-monooxygenase (Photinus pyralis) (P08659 whole entry, looked up): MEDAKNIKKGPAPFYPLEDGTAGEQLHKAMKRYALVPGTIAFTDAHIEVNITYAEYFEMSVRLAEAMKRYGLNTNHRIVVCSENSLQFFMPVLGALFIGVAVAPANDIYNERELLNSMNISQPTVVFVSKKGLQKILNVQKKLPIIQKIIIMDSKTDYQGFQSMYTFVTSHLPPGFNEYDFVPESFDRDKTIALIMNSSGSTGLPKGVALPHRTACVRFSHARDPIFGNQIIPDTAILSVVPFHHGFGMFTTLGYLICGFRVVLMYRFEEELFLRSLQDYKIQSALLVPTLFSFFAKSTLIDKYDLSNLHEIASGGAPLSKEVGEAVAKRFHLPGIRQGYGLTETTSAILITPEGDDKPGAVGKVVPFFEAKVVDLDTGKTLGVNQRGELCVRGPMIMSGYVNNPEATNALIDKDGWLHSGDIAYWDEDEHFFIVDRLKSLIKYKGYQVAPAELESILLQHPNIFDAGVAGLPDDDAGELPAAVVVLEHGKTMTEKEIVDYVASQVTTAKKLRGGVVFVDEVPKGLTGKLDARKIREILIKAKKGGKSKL
Sequence of Retinoic acid receptor RXR-alpha (Homo sapiens) (P19793 whole entry, looked up): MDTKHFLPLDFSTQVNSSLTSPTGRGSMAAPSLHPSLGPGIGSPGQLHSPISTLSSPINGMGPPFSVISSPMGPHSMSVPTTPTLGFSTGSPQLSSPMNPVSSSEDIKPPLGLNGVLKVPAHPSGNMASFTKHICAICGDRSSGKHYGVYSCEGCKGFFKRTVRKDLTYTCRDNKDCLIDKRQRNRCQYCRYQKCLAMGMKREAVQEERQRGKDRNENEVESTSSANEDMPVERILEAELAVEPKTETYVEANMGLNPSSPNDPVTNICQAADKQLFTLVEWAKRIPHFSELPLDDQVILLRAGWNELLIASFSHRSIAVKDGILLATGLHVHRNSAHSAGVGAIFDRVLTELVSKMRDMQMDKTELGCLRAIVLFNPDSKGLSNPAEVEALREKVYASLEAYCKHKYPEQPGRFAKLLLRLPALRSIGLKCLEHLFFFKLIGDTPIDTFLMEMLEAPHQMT

Consider `S=c1[nH]c2ccccc2s1`, for which the Potency entry in test [1], in test [2], in test [3], in test [4], in test [5] and in [7] was “inactive” each time. Also, the Potency in test [6] is 8.63 µM (active); in test [10], 39.9 µM (active). In addition, the molecule was classed as inactive in test [8] and in test [9].
In the case of `Cc1cc(N)c(S(=O)(=O)O)cc1Cl`, the Potency result in [11], in test [12], in [14], in test [15], in [16] and in test [2] was “inactive” throughout. Also, the Potency result in test [17], in test [18], in [3], in [4], in test [5] and in [6] was “inactive” each time. For the same molecule, the Potency entry in test [19] is “inactive”. For the same molecule, the outcome in test [13] was inactive.
As to `CCCCCOC(=O)CCCC`, the Potency result in test [11], in [12], in [14], in [15], in test [16] and in test [2] was “inactive” in each case. Moreover, the Potency entry in test [17], in test [18], in test [3], in test [5], in [6] and in test [19] was “inactive” throughout. Moreover, the Potency result in test [10] is “inactive”. Also, in test [13], the call was inactive.
For `NC(=O)CC[C@@H]1NC(=O)[C@H](Cc2ccccc2)NC(=O)[C@H](Cc2ccc(O)cc2)NC(=O)CCSSC[C@@H](C(=O)N2CCC[C@H]2C(=O)N[C@@H](CCCN=C(N)N)C(=O)NCC(N)=O)NC(=O)[C@H](CC(N)=O)NC1=O`, the Potency entry in test [11], in [12], in test [14], in test [15], in test [16] and in test [2] was “inactive” throughout. For the same molecule, the Potency entry in test [17], in test [18], in [3], in [4], in test [6] and in test [19] was “inactive” throughout. For the same molecule, the call in [13] was inactive.
Regarding `NC(=O)C1(N2CCCCC2)CCN(CCCN2c3ccccc3CCc3ccc(Cl)cc32)CC1`, the Potency in test [11] is 29.8 µM (active); in test [12] it was 21.3 µM (active); in test [1] it was 26.8 µM (active); in [2], 26.8 µM (active); in [3] it was 21.3 µM (active); in test [19], 29.8 µM (active). Also, the Potency result in test [10] was “inactive”.
As to `CNC(=O)c1ccccc1`, the Potency result in [11], in test [12], in [14], in [15], in test [16] and in test [2] was “inactive” in each case. Further, the Potency entry in test [17], in test [18], in test [3], in [4], in test [19] and in [10] was “inactive” each time. Also, the molecule was called inactive in test [13].
Take `CCCCC(CC)COP(=O)(O)OCC(CC)CCCC` (configuration not stated): the Potency in [11] was 55 µM (active); in test [16] it was 54.6 µM (active) and 48.6 µM (active); in test [5], “inactive and 48.6 µM (active)”; in [19] it was 48.6 µM (active). In addition, the Potency entry in test [12], in [15], in test [2], in [3], in [4] and in [6] was “inactive” throughout. For the same molecule, in test [13], the molecule was classed as inactive.
With `ON=C1CCCC1`, the Potency entry in [12], in test [1], in [2], in test [17], in test [18] and in test [4] was “inactive” in each case. The Potency result in [5], in test [6] and in [10] was “inactive” each time. Also, the Potency in test [19] was 25.2 µM (active).

For the origin of these results see PubChem BioAssay (Tox21).
